SMILES strings stand for the structures. Inconclusive results are not listed. Values without a mark were called inactive. Active and inactive are the calls of the source. Calls come from the whole dose curve; as a rule, active = well fitted inhibition curve with a large enough effect; inconclusive = small, poorly fitted or top-dose-only effect; inactive = no such curve, though single readings can be large or run the other way.
Potency is the fitted concentration of half-maximal effect.

Test system in one assay: not listed separately
In words: Confirmatory screen NINDS Rhodamine qHTS for Zika virus inhibitors (AID 1347161).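 For activity change, negative = inhibition: purified Zika NS2B-NS3 protease with linked NS2B cofactor domain and Rhodamine110 peptide substrate; plate controls were no-inhibitor control for no effect and no-enzyme control for full effect.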 Note: nearly all actives have a fitted effect of over 60% in size. To be noted: purified enzyme assay, Rhodamine110 substrate fluorescence, 15 min; series mostly up to 114 µM; activity change, negative = inhibition: at the top concentration. In outline:
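Kinetic fluorescence (Ex 480 nm, Em 540 nm) over 15 min with 1.5 microM Rhodamine110 peptide and 25 nM linked protease.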
(In general: qHTS replaces the single test concentration by a dilution series.)
`CC1=C(C(=O)OCc2ccccc2)C(c2ccc(-c3ccccc3)cc2)NC(=O)N1CCCCCC(=O)O` (stereo not drawn): the Potency is 2.48 µM (active).

With `COc1ccc(Cl)c(Nc2nc3ccccc3nc2NS(=O)(=O)c2cccc(NC(=O)C(C)(C)N)c2)c1`, the Potency was 5.55 µM (active).

Turning to `O=C(Nc1ccc(S(=O)(=O)Nc2nccs2)cc1)C(c1ccccc1)c1ccccc1`, the Potency is 4.41 µM (active).

Take `CC1(C)CC[C@]2(C(=O)O)CC[C@]3(C)C(=CCC4[C@@]5(C)C[C@@H](O)[C@H](O)C(C)(C)C5CC[C@]43C)C2C1` (stereo partly drawn): the Potency is 6.07 µM (active).

As for `CC1(C)CC2=C3C=CC4C5(C)CCC(O)C(C)(C)C5CCC4(C)C3(C)CCC2(C)C(O)C1` (stereo not drawn), the Potency is 10.8 µM (active).

Consider `O=S(=O)(c1ccccc1)c1cnc2c(N3CCNCC3)cccc2c1`, for which the “activity change, negative = inhibition” value was 16.4%.

In the case of `C#CCN(Cc1cc2c(=O)[nH]c(C)nc2cc1Br)c1ccc(C(=O)NCc2cccnc2)cc1`, the Potency was 31.2 µM (active).

For `CCCCCCOc1cc2c(cc1N(C)c1ncc(C(=O)O)cn1)C(C)(C)CCC2(C)C`, the Potency was 4.41 µM (active).

`OC/C=C/C=C/[C@H]1Cc2cc(O)cc(O)c2O1`: the Potency was 27.8 µM (active).

Another assay deals with Zika virus NS2B-NS3 protease (linked). Nature of the assay: 384 well plate NINDS AMC confirmatory qHTS for Zika virus inhibitors (AID 1347163).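 For activity change, negative = inhibition: linked protease at 5 30 or 60 nM final depending on run; fluorescence of AMC released from Ac-VKTGKR-AMC peptide cleaved by the protease; top concentration of the series differs between compounds; 0% = no-inhibitor control and -100% = no-enzyme control.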 Note: nearly all actives have a fitted effect of over 50% in size. To be noted: Recombinant NS2B-NS3 protease, Ac-VKTGKR-AMC fluorescence; series mostly up to 100 µM; activity change, negative = inhibition: at the top concentration. Summed up:
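Linked protease 5/30/60 nM final; cpds up to 1 mM final, ~15 min preinc. Substrate Ac-VKTGKR-AMC 30 microM final. RT, dark, 25 min; FI ex 355/em 460; normalized to no-enzyme/no-inhibitor ctrls.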
In the case of `O=C(O)/C=C/c1ccc(-c2ccc(O)c(C34CC5CC(CC(C5)C3)C4)c2)cc1`, the “activity change, negative = inhibition” value was 267%.

As to `COc1cc(Nc2nc3ccccc3nc2NS(=O)(=O)c2ccc(NC(=O)c3ccc(OC)c(C)c3)cc2)cc(OC)c1`, the “activity change, negative = inhibition” value is -24.3%.

As to `CCc1c(-c2ccccc2)c(-c2ccccc2)nn1-c1ccccc1-c1cccc(OCC(=O)O)c1`, the Potency is 3.98 µM (active).

In the case of `CC1(C)CCC(C)(C)c2cc(C3(c4ccc(C(=O)O)cc4)OCCO3)ccc21`, the “activity change, negative = inhibition” value is 7.37%.

For `O=C(O)Cc1ccc2oc(-c3ccc(NC(=O)/C=C/c4ccc(Br)cc4)c(F)c3)nc2c1`, the “activity change, negative = inhibition” value was 1240%.

Regarding `C=CC/C=C\C/C=C\CCCCCCCc1cccc(O)c1C(=O)O`, the Potency was 44.7 µM (active).

With `O=C(N/N=C/c1ccc(O)c(O)c1)c1cc2ccccc2cc1O`, the Potency is 50.1 µM (active).

On to `CC(C)c1cccc2c(-c3ccccc3)cc(-c3ccc(-c4ccc(C(=O)O)cc4)[nH]3)nc12`, for which the “activity change, negative = inhibition” value is 70.5%.

Consider `COc1ccc(C(=O)n2c(C)c(Cc3cccc(O[C@@H](C)C(=O)O)c3)c3cc(OC(F)(F)F)ccc32)cc1`, for which the Potency is 12.6 µM (active).

For `CC1=C(C(=O)OCc2ccccc2)C(c2ccc(-c3ccccc3)cc2)NC(=O)N1CCCCCC(=O)O` (stereo not drawn), the Potency is 3.55 µM (active).

Regarding `COc1ccc(Cl)c(Nc2nc3ccccc3nc2NS(=O)(=O)c2cccc(NC(=O)C(C)(C)N)c2)c1`, the Potency is 2.51 µM (active).

Consider `O=C(Nc1ccc(S(=O)(=O)Nc2nccs2)cc1)C(c1ccccc1)c1ccccc1`, for which the “activity change, negative = inhibition” value was -42.1%.

Take `CC1(C)CC[C@]2(C(=O)O)CC[C@]3(C)C(=CCC4[C@@]5(C)C[C@@H](O)[C@H](O)C(C)(C)C5CC[C@]43C)C2C1` (stereo partly drawn): the Potency was 56.2 µM (active).

As to `CCCCCCOc1cc2c(cc1N(C)c1ncc(C(=O)O)cn1)C(C)(C)CCC2(C)C`, the Potency is 8.91 µM (active).
